Measurements reported in PubChem BioAssay (NCI).
About 79,000 compounds went through this panel and 15% of them were active in at least one assay; those are over-represented in the sample as a whole. The source made the active and inactive calls. Cut-off read from the data, not from the text of the source: active = growth inhibition above about 70%; inactive = the rest.

Test: NCI Yeast Anticancer Drug Screen. Data for the wt1 strain (AID 149);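 note: 0% = growth of vehicle-treated wt1 cultures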
Details: S. cerevisiae wt1 strain (SPY 50644) growth inhibition, active compounds read high
Protocol: Growth inhibition of yeast strains with defined genetic alterations is measured as a screen for potential anti-cancer activity. Selected strains with alterations in DNA damage repair or cell cycle control were exposed to compounds and growth inhibition was measured relative to vehicle treated controls. The strain used in this assay is wt1

Measured: growth inhibition

CC(=O)CC[N+](C)(C)C
inactive: at 1.2 µM 0% | at 3.7 µM 11% | at 11.0 µM 2% | at 33.0 µM -5% | at 100.0 µM 2%

O=C1c2ccccc2C(=O)C1C(c1ccc(F)cc1)C1C(=O)c2ccccc2C1=O
active: at 100.0 µM 85%
inactive: at 1.2 µM 9% | at 3.7 µM 10% | at 11.0 µM 7% | at 33.0 µM 18%

CCC1SC(=S)N(c2ccc(Cl)cc2)C1=O (stereo not given)
active: at 100.0 µM 78%
inactive: at 1.2 µM -2% | at 3.7 µM -2% | at 11.0 µM 10% | at 33.0 µM 23%

O=C1C=CC(=O)N1c1ccc(Br)cc1Cl
active: at 1.2 µM 95% | at 3.7 µM 101% | at 11.0 µM 99% | at 33.0 µM 99% | at 100.0 µM 98%

CCCCCCCCCC/C=C\CC(=O)O
active: at 100.0 µM 97%
inactive: at 1.2 µM -1% | at 3.7 µM -2% | at 11.0 µM -3% | at 33.0 µM 2%

N=c1oc2ccccc2cc1-c1nc2ccccc2[nH]1
inactive: at 1.2 µM 1% | at 3.7 µM 9% | at 11.0 µM 15% | at 33.0 µM 28% | at 100.0 µM 45%

Nc1c([N+](=O)[O-])cc2c3c(cccc13)CC2
inactive: at 1.2 µM 6% | at 3.7 µM 12% | at 11.0 µM 24% | at 33.0 µM 25% | at 100.0 µM 24%

O=C1C(C(O)(C(F)(F)F)C(F)(F)F)CCC1C(O)(C(F)(F)F)C(F)(F)F (stereo not given)
inactive: at 1.2 µM 3% | at 3.7 µM 6% | at 11.0 µM 8% | at 33.0 µM 19% | at 100.0 µM 33%
